From PubChem BioAssay AID1159580 (chemical genetic matrix, 2015)
Values joined by “and” are separate entries in the source; they are usually repeats but may differ in a detail not shown here. Equal values may be shown once. Screen size: about 5,500 compounds; about 2,000 (36%) were called active. Not shown: some 18% with an inconclusive outcome. No stated cut-off is given here; in the data, active means normalized growth mostly below about 0.91 (no sharp cut-off); inconclusive means no clear call, values can overlap the other calls; inactive means mostly above about 0.92. The list shows a part of the results.

Assay: chemical genetic growth profiling, strain panel (AID 1159580);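 further: tested at 20 µM; growth read once vehicle control cultures reached saturation at 30 °C; 1 = growth at the plate median or of vehicle wells; lower values mean less growth of the strain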
Settings: S. cerevisiae deletion strains, growth OD

Measured: normalized growth

C=CCSCC1Nc2cc(Cl)c(S(N)(=O)=O)cc2S(=O)(=O)N1 (configuration not stated)
inactive: locus YAL013W, strain DEP1, hits give low values 1.01 | locus YAL021C, strain ccr4, hits give low values 0.994 | locus YAL026C, strain drs2, hits give low values 1.01 | locus YAL030W, strain snc1, hits give low values 1 | locus YBL061C, strain skt5, hits give low values 1 | locus YBR009C, strain hhf1, hits give low values 0.995 | locus YBR021W, strain FUR4, hits give low values 0.991 | locus YBR023C, strain chs3, hits give low values 1 | locus YBR171W, strain sec66, hits give low values 1.01 | locus YBR229C, strain ROT2, hits give low values 1.01 | locus YBR231C, strain swc5, hits give low values 0.985 | locus YBR279W, strain paf1, hits give low values 1 | locus YCL011C, strain gbp2, hits give low values 1 | locus YCL016C, strain dcc1, hits give low values 0.993 | locus YCL029C, strain bik1, hits give low values 1.02 | locus YCL061C, strain MRC1, hits give low values 1 | locus YCL069W, strain vba3, hits give low values 0.999 | locus YCR088W, strain abp1, hits give low values 1 | locus YDL005C, strain med2, hits give low values 0.997 | locus YDL035C, strain GPR1, hits give low values 1.01 | locus YDL040C, strain nat1, hits give low values 1 | locus YDL074C, strain BRE1, hits give low values 1.01 | locus YDL101C, strain DUN1, hits give low values 1.01 | locus YDL134C, strain PPH21, hits give low values 1.01 | locus YDL185W, strain tfp1, hits give low values 1.02 | locus YDL192W, strain arf1, hits give low values 1.02 | locus YDR001C, strain nth1, hits give low values 1 | locus YDR069C, strain doa4, hits give low values 0.997 | locus YDR101C, strain arx1, hits give low values 1.01 | locus YDR137W, strain rgp1, hits give low values 1 | locus YDR150W, strain NUM1, hits give low values 1.01 | locus YDR159W, strain sac3, hits give low values 0.981 | locus YDR162C, strain NBP2, hits give low values 1.02 | locus YDR195W, strain ref2 1 | locus YDR297W, strain sur2, hits give low values 1 | locus YDR318W, strain mcm21, hits give low values 1.02 | locus YDR334W, strain swr1, hits give low values 1 | locus YDR335W, strain msn5, hits give low values 1.01 | locus YDR388W, hits give low values 1.02 | locus YDR392W, strain spt3, hits give low values 0.939 | locus YDR502C, strain sam2, hits give low values 1.03 | locus YEL003W, strain gim4, hits give low values 1 | locus YEL037C, strain rad23, hits give low values 1 | locus YEL061C, strain CIN8 (second series), hits give low values 0.997 | locus YEL061C, strain CIN8, hits give low values 1 | locus YER015W, strain faa2, hits give low values 1 | locus YER016W, strain bim1, hits give low values 1 | locus YER110C, hits give low values 1.03 | locus YER111C, strain swi4, hits give low values 1 | locus YER155C, strain BEM2 (second series), hits give low values 1 | locus YER155C, strain BEM2, hits give low values 1 | locus YER167W, strain BCK2, hits give low values 1 | locus YFR010W, strain ubp6, hits give low values 1.01 | locus YGL078C, strain dbp3, hits give low values 1.03 | locus YGL086W, strain mad1, hits give low values 1.01 | locus YGL167C, strain pmr1, hits give low values 1 | locus YGL173C, strain kem1, hits give low values 1 | locus YGL227W, strain vid30, hits give low values 0.99 | locus YGL240W, strain doc1, hits give low values 0.992 | locus YGL248W, strain PDE1, hits give low values 1.01 | locus YGL253W, strain hxk2, hits give low values 0.992 | locus YGR078C, strain PAC10, hits give low values 1 | locus YGR135W, strain pre9, hits give low values 1.01 | locus YGR229C, strain SMI1, hits give low values 1.01 | locus YGR252W, strain gcn5, hits give low values 1.06 | locus YHR013C, strain ard1, hits give low values 0.988 | locus YHR027C, strain rpn1, hits give low values 1.01 | locus YHR030C, strain SLT2, hits give low values 1 and 1.06 | locus YHR079C, strain IRE1 (second series), hits give low values 1.02 | locus YHR079C, strain IRE1, hits give low values 1.06 | locus YHR094C, strain hxt1, hits give low values 1.02 | locus YHR129C, strain ARP1, hits give low values 1.02 | locus YHR142W, strain chs7, hits give low values 0.988 | locus YHR200W, strain rpn10, hits give low values 1.03 | locus YIL066C, strain RNR3, hits give low values 1 | locus YIL073C, strain SPO22, hits give low values 1.08 | locus YIL125W, strain kgd1, hits give low values 1.02 | locus YIR030C, strain dcg1, hits give low values 1.03 | locus YJL092W, strain hpr5, hits give low values 0.995 | locus YJL095W, strain BCK1 (second series), hits give low values 0.994 | locus YJL095W, strain BCK1, hits give low values 1 and 1.06 | locus YJL115W, strain asf1, hits give low values 1 | locus YJL129C, strain trk1, hits give low values 0.989 | locus YJL134W, strain LCB3, hits give low values 1.01 | locus YJL154C, strain vps35, hits give low values 0.999 | locus YJL164C, strain tpk1, hits give low values 1.01 | locus YJL166W, strain qcr8, hits give low values 0.998 | locus YJL168C, strain set2, hits give low values 1.03 | locus YJL187C, strain SWE1 (second series), hits give low values 1.01 | locus YJL187C, strain SWE1, hits give low values 1 | locus YJR043C, strain POL32, hits give low values 1 | locus YJR066W, strain TOR1, hits give low values 0.991
